{"source": "PubChem BioAssay AID651593", "about": "(National Center for Advancing Translational Sciences (NCATS), 2012)", "note": "The campaign covered roughly 1,100 compounds. About 860 (78%) were called active. Inconclusive results (about 19%) are left out. Calls follow the shape of the dose curve; as a rule, active = well fitted activation curve with a large enough effect; inconclusive = small, poorly fitted or top-dose-only effect; inactive = flat fitted curve, though single readings scatter. So high a share suggests a set chosen from earlier hits. The list shows a part of the results. Potency is read from the fitted curve at half-maximal effect.", "data": [{"assay": "qHTS of Nrf2 Activators: Hit Validation in Primary Assay; also: nearly all actives have a fitted effect of over 70% in size; as to activation: 0% is about no effect", "settings": "Nrf2/ARE reporter cell assay; Potency: activation; series mostly up to 46.1 µM; activation: at the top concentration", "in_short": "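Luminescence from Steady-Glo lysis reagent, read after 30 min, reported ARE-luciferase activity in AREc32_fluc stable cells. Compounds were tested at several concentrations, incubated 24 h at 37 °C with 5% CO2 following overnight seeding.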", "values": [{"smiles": "CC(OC(=O)/C=C/c1ccc2ccccc2n1)C(=O)Nc1ccc(S(N)(=O)=O)cc1", "note": "(stereo unspecified)", "Potency": "20.6 µM (active)"}, {"smiles": "Nc1nc(Nc2ccccc2F)nc(NCc2ccco2)c1[N+](=O)[O-]", "Potency": "2.31 µM (active)"}, {"smiles": "C=CCc1cccc(C=Nc2cc(Br)ccc2O)c1O", "Potency": "3.26 µM (active)"}, {"smiles": "Oc1ccc(NCc2cccc(OCc3ccc(F)cc3)c2)cc1", "activation": "21.5% (inactive)"}, {"smiles": "Nc1ccc2c(c1)Cc1c(F)cccc1-2", "Potency": "18.4 µM (active)"}, {"smiles": "COc1cc2c(cc1NC(=O)c1cccc(F)c1)CCCC2", "Potency": "2.59 µM (active)"}, {"smiles": "S=c1[nH]nc(-c2cccnc2)n1/N=C/C(Cl)=C\\c1ccccc1", "Potency": "14.6 µM (active)"}, {"smiles": "Cc1cc(C)cc(NC(=O)/C=C/c2ccc([N+](=O)[O-])s2)c1", "Potency": "2.31 µM (active)"}, {"smiles": "CCOC(=O)C(=Cc1ccccc1OC)C(=O)OCC", "Potency": "16.4 µM (active)"}, {"smiles": "Cc1nc2nc(-c3ccccc3)nn2c(C)c1Cl", "Potency": "4.11 µM (active)"}, {"smiles": "Cc1c(=O)n(OCc2ccc(Cl)cc2)c2ccccc2[n+]1[O-]", "Potency": "1.64 µM (active)"}, {"smiles": "O=C(CSc1nnc(-c2cccnc2)o1)c1cc2ccccc2oc1=O", "Potency": "18.4 µM (active)"}, {"smiles": "Cc1ccc(S(=O)(=O)c2nc(S(C)(=O)=O)sc2N2CCC(C)CC2)cc1", "Potency": "20.6 µM (active)"}, {"smiles": "COC(=O)[C@@]1(Sc2ccc(C)cc2)CC(=O)N(C(=O)/C=C/c2ccccc2)[C@@H]1c1ccccc1", "Potency": "3.66 µM (active)"}, {"smiles": "O=C1C(=Cc2cccc(Cl)c2)Cc2ccccc21", "Potency": "4.61 µM (active)"}, {"smiles": "Cc1ccc(-c2cc(C(F)(F)F)c(C#N)c(SCCC#N)n2)o1", "Potency": "2.59 µM (active)"}, {"smiles": "CCOc1cc(C=O)cc(N=Nc2cccc([N+](=O)[O-])c2)c1O", "Potency": "16.4 µM (active)"}, {"smiles": "c1ccc(N2CC3COc4ccccc4C3=N2)cc1", "note": "(stereo unspecified)", "Potency": "2.59 µM (active)"}, {"smiles": "CC(C)Nc1ccc(-c2nc(-c3ccco3)no2)cc1[N+](=O)[O-]", "Potency": "2.31 µM (active)"}, {"smiles": "CN(C)CCN(C(=O)/C=C/c1cccs1)c1nc2c(F)cc(F)cc2s1", "Potency": "2.91 µM (active)"}, {"smiles": "Cc1ccc(S(=O)(=O)c2nc(S(C)(=O)=O)sc2N2CCN(C)CC2)cc1", "Potency": "5.17 µM (active)"}, {"smiles": "CC(=O)NCCNc1nc2cc(-c3cscc3C)sc2c(=O)n1C", "Potency": "1.3 µM (active)"}, {"smiles": "CNc1ccccc(C(=O)/C=C/c2ccccc2OC)c1=O", "Potency": "20.6 µM (active)"}, {"smiles": "CCn1c(=O)c([N+](=O)[O-])c(NCc2ccco2)c2ccccc21", "Potency": "5.8 µM (active)"}, {"smiles": "COc1ccc(Cl)cc1NC(=O)CSc1c2c(nc3ccccc13)CCC2", "Potency": "18.4 µM (active)"}, {"smiles": "COc1cc(-c2noc(-c3cccs3)n2)cc(OC)c1OC", "Potency": "13 µM (active)"}, {"smiles": "Cc1ccc(C)c(NC(=O)COC(=O)c2cc(=O)c3ccccc3o2)c1", "Potency": "20.6 µM (active)"}, {"smiles": "Brc1cc(Br)c2nc(-c3cccs3)ccc2c1", "Potency": "4.11 µM (active)"}, {"smiles": "O=C1S/C(=C\\C=C\\c2ccco2)C(=O)N1c1ccc(O)cc1", "Potency": "2.31 µM (active)"}, {"smiles": "O=[N+]([O-])c1cccc(-c2cnc3ccccc3n2)c1", "Potency": "6.51 µM (active)"}, {"smiles": "FC(F)(F)c1cc(-c2ccco2)nc(NCc2ccco2)n1", "Potency": "11.6 µM (active)"}, {"smiles": "O=C(COC(=O)c1cc2ccccc2cc1O)Nc1ccccc1F", "Potency": "20.6 µM (active)"}, {"smiles": "Cc1cccc(NC(=O)C2CC(=O)N/C(=N/N=C/c3ccco3)S2)c1", "note": "(stereo unspecified)", "Potency": "2.06 µM (active)"}, {"smiles": "CSc1nsc(SC)c1C(=O)Nc1ccc(Cl)cc1", "Potency": "4.61 µM (active)"}, {"smiles": "CC(=O)Nc1ccc(N=Nc2ccccc2)cc1[N+](=O)[O-]", "Potency": "3.66 µM (active)"}, {"smiles": "COC(=O)c1sccc1NC(=O)c1ccc(Br)s1", "Potency": "7.31 µM (active)"}, {"smiles": "Clc1cccc(Cc2c(-c3ccco3)nc3c4ccccc4ccn23)c1", "Potency": "8.2 µM (active)"}, {"smiles": "Cn1c(SCC(=O)N/N=C/C=C\\c2ccco2)nc2ccccc21", "Potency": "2.59 µM (active)"}, {"smiles": "O=C(NC(=S)Nc1cc(C(F)(F)F)ccc1Cl)c1ccccc1", "Potency": "2.91 µM (active)"}, {"smiles": "COC(=O)c1cc(=O)nc(NN=Cc2ccco2)s1", "Potency": "0.58 µM (active)"}, {"smiles": "O=C1C2C3C=CC(C4CC34)C2C(=O)N1/N=C/c1ccc([N+](=O)[O-])o1", "note": "(stereo unspecified)", "Potency": "3.66 µM (active)"}, {"smiles": "O=C(N/N=C/c1ccco1)Nc1ccccc1", "Potency": "8.2 µM (active)"}, {"smiles": "C/C(=N\\NC(=O)c1cccc(S(=O)(=O)N2CCCC2)c1)c1ccco1", "Potency": "2.31 µM (active)"}, {"smiles": "O=C(Nc1ncc2c(n1)CC(c1ccco1)CC2=O)c1ccc(Cl)cc1", "note": "(stereo unspecified)", "Potency": "9.2 µM (active)"}, {"smiles": "O=c1nc2c(O)cccn2c2c1c(=O)[nH]c1ccccc12", "Potency": "2.31 µM (active)"}, {"smiles": "CCOC(=O)c1ccsc1NC(=O)CCS(=O)(=O)c1ccccc1", "Potency": "18.4 µM (active)"}, {"smiles": "S=c1[nH]nc(-c2ccco2)n1/N=C/c1ccc(Br)s1", "Potency": "2.31 µM (active)"}, {"smiles": "COc1ccc2oc3ccccc3c(=O)c2c1", "Potency": "23.1 µM (active)"}, {"smiles": "O=C(Nc1ncnc2sc3c(c12)CCCCC3)c1ccco1", "Potency": "0.58 µM (active)"}, {"smiles": "Cc1ccc(N=C2NC(=O)S/C2=C\\c2ccco2)cc1", "Potency": "7.31 µM (active)"}, {"smiles": "Clc1ccc(-c2nnc(-c3cccc4ccccc34)o2)cc1", "Potency": "1.84 µM (active)"}, {"smiles": "COn1c(=O)c(-c2cccc(Br)c2)[n+]([O-])c2ccccc21", "Potency": "14.6 µM (active)"}, {"smiles": "COc1cc(Cl)cc(/C=C/c2ccc3cccc(O)c3n2)c1OC", "Potency": "2.31 µM (active)"}, {"smiles": "O=c1cc(-c2cccc(Br)c2)oc2cccc(O)c12", "Potency": "5.8 µM (active)"}, {"smiles": "Cc1cccn2c(=O)c(C=NCCO)c(NCc3ccco3)nc12", "Potency": "2.59 µM (active)"}, {"smiles": "c1ccc(-c2nnc(-c3ccccc3)o2)cc1", "Potency": "6.51 µM (active)"}, {"smiles": "Cc1ccc(S(=O)(=O)c2nc(S(C)(=O)=O)sc2N2CC(C)OC(C)C2)cc1", "note": "(stereo unspecified)", "Potency": "18.4 µM (active)"}, {"smiles": "O=c1[nH]c(/C=C/c2ccccc2[N+](=O)[O-])nc2ccccc12", "Potency": "0.411 µM (active)"}, {"smiles": "O=C(Nc1nc2ccc(F)cc2s1)c1ccc([N+](=O)[O-])o1", "Potency": "3.66 µM (active)"}, {"smiles": "O=C(/C=C/c1ccco1)Nc1cccnc1Cl", "Potency": "1.46 µM (active)"}, {"smiles": "COc1ccc(Cl)cc1NC(=O)CCS(=O)(=O)c1cccc2nonc12", "Potency": "16.4 µM (active)"}, {"smiles": "COC(=O)c1c(NC(=O)/C=C/c2ccco2)sc2c1CCC2", "Potency": "0.461 µM (active)"}, {"smiles": "CC(=O)c1cc2c(cc1NC(=O)CSc1nc3ccccc3o1)OCO2", "Potency": "8.2 µM (active)"}, {"smiles": "FC(F)(F)c1cc(-c2cccs2)nc(NCc2ccco2)n1", "Potency": "4.61 µM (active)"}, {"smiles": "Clc1nnc(NN=C2CCCC2)c2ccccc12", "Potency": "4.61 µM (active)"}, {"smiles": "CSc1c(C#N)c(N)nc2sc(C(=O)c3ccccc3)c(N)c12", "Potency": "4.61 µM (active)"}, {"smiles": "Cc1cc(Br)cn2c(Cc3ccccc3)c(-c3ccco3)nc12", "Potency": "16.4 µM (active)"}, {"smiles": "c1ccc(-c2cc3c(-n4cccc4)ncnc3o2)cc1", "Potency": "2.06 µM (active)"}, {"smiles": "Nc1nc(-c2ccccc2)cc(-c2ccccc2O)n1", "Potency": "4.11 µM (active)"}, {"smiles": "Cn1c(=O)c(C(=O)NNC(=O)c2ccccc2F)c(O)c2ccccc21", "Potency": "2.31 µM (active)"}, {"smiles": "COC(=O)/C=C1/S/C(=N/N=C/c2ccco2)NC1=O", "Potency": "0.82 µM (active)"}, {"smiles": "Oc1ccccc1-c1csc(-c2ccccc2)n1", "Potency": "7.31 µM (active)"}, {"smiles": "Cn1c(=O)n(C)c2cc(NC(=O)c3cccc([N+](=O)[O-])c3)c(Br)cc21", "Potency": "13 µM (active)"}, {"smiles": "CC1CCCCC1NC(=O)COC(=O)c1c2c(nc3ccccc13)/C(=C/c1ccco1)CC2", "note": "(stereo unspecified)", "Potency": "8.2 µM (active)"}, {"smiles": "COc1ccc(OC)c(C(=O)Nc2c(O)ccc3ccccc23)c1", "Potency": "5.8 µM (active)"}, {"smiles": "CCSc1ncc(Cl)c(C(=O)Nc2ccccc2)n1", "Potency": "4.61 µM (active)"}, {"smiles": "c1ccc(N=Nc2cn[nH]c2-c2ccco2)cc1", "Potency": "9.2 µM (active)"}, {"smiles": "O=C(Nc1cc(-c2nc3ncccc3o2)ccc1Cl)c1ccco1", "Potency": "3.66 µM (active)"}, {"smiles": "O=C1C2C(C(=O)N1/N=C/c1ccc([N+](=O)[O-])o1)C1C=CC2C12CC2", "note": "(stereo unspecified)", "Potency": "18.4 µM (active)"}, {"smiles": "CC(C)C(=O)Nc1nnc(-c2ccco2)s1", "Potency": "5.8 µM (active)"}, {"smiles": "COC(=O)C1=C(C)NC(=O)/C1=C\\c1ccco1", "Potency": "3.66 µM (active)"}, {"smiles": "Cc1cc(-c2sccc2C)nc(-n2cccc2)n1", "Potency": "5.8 µM (active)"}, {"smiles": "N#Cc1c(-c2ccco2)cc(-c2ccccn2)nc1N", "Potency": "2.31 µM (active)"}, {"smiles": "O=C(Nc1ccc(Cl)cn1)c1cnn2cccnc12", "Potency": "5.17 µM (active)"}, {"smiles": "COC(=O)c1sccc1NC(=O)c1csc(C)c1", "Potency": "4.61 µM (active)"}, {"smiles": "Cc1ccc(C)c(/C=N/Nc2ccccn2)c1", "Potency": "6.51 µM (active)"}, {"smiles": "CN(Cc1ccccc1)C(=O)c1ccc([N+](=O)[O-])o1", "Potency": "16.4 µM (active)"}, {"smiles": "Nc1c(Cl)cc(N=Nc2ccccc2)cc1Cl", "Potency": "2.59 µM (active)"}, {"smiles": "Cc1ccc(-c2cc(-c3cccc(F)c3)n[nH]2)c(O)c1", "Potency": "2.59 µM (active)"}, {"smiles": "COc1cccc(/C=C2/CCC(CN(C)C)C2=O)c1", "note": "(stereo unspecified)", "Potency": "3.66 µM (active)"}, {"smiles": "O=c1[nH]ncc(N/N=C\\c2cccs2)c1Cl", "Potency": "20.6 µM (active)"}, {"smiles": "Cc1ccc(C(=O)OCc2c(C)noc2C)cc1NC(=O)c1ccco1", "Potency": "4.11 µM (active)"}, {"smiles": "COc1ccc(OC)c(C=C2CCc3ccccc3C2=O)c1", "Potency": "2.91 µM (active)"}, {"smiles": "O=Cc1c(NCc2ccco2)nc2ccccn2c1=O", "Potency": "1.64 µM (active)"}, {"smiles": "O=c1[nH]c(O)c(/C=C2\\C=Nc3ccc(Br)cc32)[nH]1", "Potency": "8.2 µM (active)"}, {"smiles": "N#C/C(=C\\C=C\\c1ccccc1)C(=O)NCc1cccnc1", "Potency": "2.31 µM (active)"}, {"smiles": "CCCC(=O)Nc1sc(C)c(C)c1C#N", "Potency": "14.6 µM (active)"}, {"smiles": "COc1ccccc1C=Cc1ccnc2ccccc12", "Potency": "2.06 µM (active)"}, {"smiles": "Cc1csc(NC(=S)NC(=O)c2ccccc2)n1", "Potency": "11.6 µM (active)"}, {"smiles": "O=C1N/C(=N\\N=C\\c2ccco2)SC1Cc1ccc(F)cc1", "note": "(stereo unspecified)", "Potency": "0.731 µM (active)"}, {"smiles": "CC(C)N(C(=O)COC(=O)c1ccccc1C(=O)c1ccc(Cl)c([N+](=O)[O-])c1)C(C)C", "Potency": "18.4 µM (active)"}]}]}
